Compounds with a hit are over-represented: about 2.5% of the library has one in this group of screens.
CHT PAM: allosterically activates the human high affinity choline transporter | Q9GZV3 | CHT-expressing cells, membrane potential dye, choline EC20; active compounds read high; LV-AA mutant CHT in HEK293 cells | B-score at 10 µM | 310,000 compounds, 0.49% hits | AID 488977;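 active = initial fluorescence not abnormally high and integrated response B-score, plate-corrected, over 3 SD above library mean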
Target sequence (Q9GZV3 whole entry, looked up): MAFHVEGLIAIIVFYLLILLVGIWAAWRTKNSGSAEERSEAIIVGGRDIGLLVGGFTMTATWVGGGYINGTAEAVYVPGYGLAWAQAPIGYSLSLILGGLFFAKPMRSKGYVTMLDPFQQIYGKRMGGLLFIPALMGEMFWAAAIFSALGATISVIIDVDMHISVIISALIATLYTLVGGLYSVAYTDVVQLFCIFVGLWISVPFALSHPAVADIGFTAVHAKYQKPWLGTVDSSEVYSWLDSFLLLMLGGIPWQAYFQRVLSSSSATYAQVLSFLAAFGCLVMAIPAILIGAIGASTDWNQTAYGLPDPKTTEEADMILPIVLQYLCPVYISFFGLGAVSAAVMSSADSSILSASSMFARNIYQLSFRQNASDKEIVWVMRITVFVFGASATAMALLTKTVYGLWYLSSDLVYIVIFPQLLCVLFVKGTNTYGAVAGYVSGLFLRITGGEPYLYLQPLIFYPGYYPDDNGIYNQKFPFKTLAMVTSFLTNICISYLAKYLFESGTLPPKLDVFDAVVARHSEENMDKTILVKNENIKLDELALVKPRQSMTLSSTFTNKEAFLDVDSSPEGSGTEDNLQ
CHT inh: inhibits the human high affinity choline transporter. B-score at 10 µM. Q9GZV3. 310,000 compounds, 0.86% hits. CHT-expressing cells, membrane potential dye, choline response; active compounds read low. AID 488975;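 active = B-score over 3 SD under the library average, and starting fluorescence ratio not unusually high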;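 also: choline stimulus applied at its EC90 after an EC20 pre-addition; B-score computed on integrated fluorescence ratio after choline addition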
TMEM16A act: mouse TMEM16A channel activation, primary screen. Q8BHY3. B-score at 10 µM. HEK293 TMEM16A/YFP-H148Q/I152L, iodide quench fluorescence; active compounds read low. 340,000 compounds, 0.3% hits. AID 623877;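 active = fluorescence-ratio B-score plate-corrected deviation score at least 3 library SD below zero, with starting fluorescence score within 5 deviations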;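 also: channel opened by trigger with iodide after compound preincubation; score built on the fluorescence ratio of max minus min over baseline; more negative score means more quench and so TMEM16A activation or potentiation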
PKA-R1A activ: activates the PKA-R1A holoenzyme complex | PKA-R1A dissociation, Cy5-IP20 fluorescence polarization; scaled: DMSO 0%, 113 µM cGMP 100% | activation, % at 11.4 µM | 340,000 compounds, 0.083% hits | AID 504707;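 active = percent activation above the mean of all tested compounds plus 3 SD, cut at about 19% in these data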;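 also: higher means more PKAc released from R1A so a rise in polarization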
TMEM16A inh: inhibitors of mouse TMEM16A calcium-activated chloride channel | Q8BHY3 | HEK293 TMEM16A/YFP iodide influx fluorescence, ionomycin | normalized B-score (activity score, 25-100; higher = stronger inhibition) at 10 µM | 310,000 compounds, 1.2% hits | AID 588511;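 active = ratio plate-corrected score three or more library SD toward inhibition, starting fluorescence score within five deviations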;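 also: score derived from kinetic fluorescence span divided by baseline fluorescence per well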
PKA-R2B act: activates the human PKA-R2B holoenzyme complex | P22694+P31323 | PKA-R2B holoenzyme dissociation, Cy5-IP20 fluorescence polarization; R2B truncated from residue 108, S112A mutant; 0% DMSO only, 100% 113 µM cGMP | activation, % at 11.4 µM | 340,000 compounds, 0.079% hits | AID 504700;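 active = activation above a cutoff set at the mean over all compounds plus 3 SD, cut at about 18% in these data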;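 also: higher means more holoenzyme dissociation and a rise in polarization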
TMEM16A reconf: reconfirmed blocker of mouse TMEM16A calcium-activated chloride channel. shares compounds with TMEM16A inh. HEK293 TMEM16A/YFP-H148Q, iodide quench fluorescence; ionomycin added to raise cell calcium. inhibition, % at 10 µM. 2,300 compounds, 39% hits. AID 652189;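 active = mean duplicate percent inhibition, scaled so buffer wells are 0 and the reference blocker 100, over three buffer SD above buffer mean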
TMEM16A Ca cntr: calcium mobilization counter-screen hit for TMEM16A inhibitor series | TMEM16A/YFP HEK293, Fluo4 calcium mobilization | AID 652231 | shares compounds with TMEM16A inh | 2,300 compounds, 2% hits | calcium response (% of ionomycin), % at 10 µM;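 active = duplicate-averaged calcium signal over 20% of the ionomycin maximum, relative to buffer baseline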;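 also: each well's signal is peak minus trough fluorescence divided by its pre-addition baseline; 0% = buffer wells and 100% = ionomycin wells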
YFP-HEK293 quench: counter-screen for TMEM16A inhibitors: effect in parental YFP-HEK293 cells | shares compounds with TMEM16A inh | YFP ratio F(max-min)/F0 at 10 µM | 2,300 tested, under 10 active | iodide YFP quench, ionomycin;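 active = yellow fluorescent protein signal ratio exceeding the buffer control mean by over 5 SD of those controls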;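 also: ratio is mean of duplicate wells from kinetic YFP trace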
ClC-1 rat inh: selectivity of TMEM16A inhibitors: inhibition of rat ClC-1 chloride channel; shares compounds with TMEM16A inh; CHO ClC-1-YFP, iodide influx fluorescence quench; iodide control reads 0, buffer control 100; ratio percent, % at 10 µM; 2,300 tested, under 10 active;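 active = duplicate-mean ratio percent above the mean of iodide-only control wells, which defines zero, plus 5 of their SD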;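 also: higher percent means stronger block of ClC-1 iodide influx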
An asterisk follows results filed as active; i = inactive; . = no result shown.

SMILES	CHT PAM	CHT inh	TMEM16A act	PKA-R1A activ	TMEM16A inh	PKA-R2B act	TMEM16A reconf	TMEM16A Ca cntr	YFP-HEK293 quench	ClC-1 rat inh
COc1ccc2nc(C(F)(F)Cl)c(C#N)c(N)c2c1	i	i	i	-1	i	11	.	.	.	.
CCOC(=O)N1CCC(NC(=O)C2CCCN(Cc3nc(-c4cccc(C)c4)oc3C)C2)CC1 (configuration not stated)	i	i	i	7	25*	-3	i	i	-1.2	-18
Cc1cc2c(cc1S(=O)(=O)N(C)Cc1ccccc1)OCC(=O)N2	i	i	i	-11	i	-2	.	.	.	.
N#CCCN(C(=O)Nc1ccccc1)C1CCCCC1	.	.	i	13	.	0	.	.	.	.
CCN1C(=O)[C@H]2[C@@H](c3ccc(-c4ccccc4)cc3)N[C@@](CC(C)C)(C(=O)OC)[C@H]2C1=O	i	i	i	-4	i	-5	.	.	.	.
Cc1nc(C(=O)Nc2cc(F)cc(Cl)c2)sc1C1(C)CC(c2ccccc2)=NO1 (configuration not stated)	i	i	i	9	i	2	.	.	.	.
Cc1cc(OC(C)C(=O)NCCCn2ccnc2)c2c(C)c(C)c(=O)oc2c1 (configuration not stated)	i	i	i	-10	i	3	.	.	.	.
COCC(C)n1c(C)cc(C(=O)CSc2nnc(-c3ccco3)o2)c1C (configuration not stated)	.	.	i	9	.	-13	.	.	.	.
C[C@H](NC(=O)c1ccccc1Cl)C(=O)OC(C(=O)Nc1cc(C(F)(F)F)ccc1Cl)c1ccccc1 (some centres not stated)	i	i	i	-10	25*	-17	i	i	-1.4	-6
N#Cc1c(NC(=O)COC(=O)c2ccc(O)cc2O)sc2c1CCC2	.	.	i	-18	.	6	.	.	.	.
O=c1oc2ccccc2cc1-c1csc(NN=C2CCCCC2)n1	i	i	i	-6	i	-2	.	.	.	.
COc1ccccc1NC(=O)Cc1ccc(-c2ccccc2)cc1	i	i	i	-2	25*	-4	i	i	-0.99	-10
CCCc1cc(C(=O)Cc2ccc(C(=O)OCC)o2)c(O)cc1O	i	i	i	-8	100*	-5	66%*	i	-0.84	-1
CCC1NC(=O)c2ccccc2N1c1cccc(Cl)c1 (configuration not stated)	i	i	i	-2	i	-9	.	.	.	.
COc1ccc(Cn2nnnc2C(c2ccccn2)N2CCN(c3cc(Cl)ccc3C)CC2)cc1 (configuration not stated)	i	i	i	-5	i	5	.	.	.	.
Cc1cccc(Oc2cnn(C(C)(C)C)c(=O)c2Cl)c1	i	i	i	-15	25*	-8	i	i	-0.94	-16
C#CCN(C(=O)c1cc(COc2cccc(C(F)(F)F)c2)on1)C1CCCCC1	i	i	i	-4	100*	3	54%*	i	-0.99	-18
Cc1ccc(O)c(-c2cc(C(F)(F)F)[nH]n2)c1	i	i	i	-7	100*	13	56%*	i	-1.2	-28
COc1ccc(CCNc2cc(N3CCN(C(=O)c4ccccc4F)CC3)ccc2[N+](=O)[O-])cc1OC	i	i	i	6	25*	3	42%*	i	-0.85	-18
COc1ccc(C(=O)NCCOC(C)C)cc1OC1CCN(C(C)=O)CC1	i	i	i	0	i	10	.	.	.	.
c1ccc(-c2nc(CSc3nnc(-c4cccs4)o3)cs2)cc1	i	i	i	0	100*	-1	i	i	-1.2	-4
CCN1C=C(Cc2ccc(F)cc2)C2=C(C1)C(c1ccc(F)cc1)C(C#N)=C(N)O2 (configuration not stated)	i	i	i	3	25*	-5	i	i	-1.1	-6
Cc1ccc(S(=O)(=O)Nc2ccccc2C(=O)Nc2nc(-c3ccc(F)cc3)cs2)cc1	i	i	i	-3	25*	-5	39%*	i	-1.2	-17
CCN(C(=O)CN1CCN(c2ccccc2F)CC1)c1c(N)n(Cc2ccccc2)c(=O)[nH]c1=O	i	i	i	-4	100*	-11	i	i	-0.96	-18
CCn1c(CSc2nc3ccccc3s2)nc2ccccc21	i	i	i	3	100*	-5	43%*	i	-0.86	-8
SMILES	CHT PAM	CHT inh	TMEM16A act	PKA-R1A activ	TMEM16A inh	PKA-R2B act	TMEM16A reconf	TMEM16A Ca cntr	YFP-HEK293 quench	ClC-1 rat inh
Cc1cccc(OCc2nnc(N)s2)c1	i	i	i	-8	i	-2	.	.	.	.
CCC(C)(C)n1nnnc1C(c1ccncc1)N1CCN(c2cccc(OC)c2)CC1 (configuration not stated)	i	i	i	-6	i	-4	.	.	.	.
N#CC1=C(N)Oc2c(ccc3cccnc23)C1c1cccnc1 (configuration not stated)	i	i	i	-2	i	-7	.	.	.	.
CC(=O)N1c2ccc(S(=O)(=O)NCCC(=O)N3CCC(C)CC3)cc2CC1C (configuration not stated)	i	i	i	1	i	-3	.	.	.	.
COc1ccc(CNC(=O)CCc2c[nH]c3ccccc23)cc1	i	i	i	12	100*	-6	i	i	-1.1	-10
CCOCCCNc1nc2c(C)cccn2c(=O)c1/C=C1\SC(=S)N(CC(C)C)C1=O	i	i	i	-8	i	7	i	i	-0.086	44
CCOc1ccc(N(C)S(=O)(=O)c2cc(-c3cc(C)no3)ccc2C)cc1	i	i	i	-7	100*	-10	31%*	i	-0.92	-16
COc1ccc(N2CCN(S(=O)(=O)c3c(C)[nH]c(C)c3C(=O)N3CCCC3)CC2)cc1	i	i	i	0	i	0	.	.	.	.
COCCNC(=S)N/N=C/c1c2ccccc2cc2ccccc12	i	i	i	-6	i	1	30%*	i	-0.6	5
CC(=O)Nc1ncc(Cc2ccc(Cl)cc2Cl)s1	i	i	i	7	i	2	.	.	.	.
Cc1nc2ccc(NS(=O)(=O)c3ccc(C)c(C)c3)cc2s1	i	i	i	-4	i	-5	.	.	.	.

High-throughput results from PubChem.
